Laboratory results reported in PubChem BioAssay.
Activity calls are given as the source filed them. Unless noted, the rule behind the calls is not given here.

What was measured:
[1] = system: Wnt5a (protein binding on small-molecule microarray); assay: small molecules binding Wnt5a protein – biophysical, small-molecule microarray, 635/667 nm fluorescence, primary screen (AID 1142); conditions: 635 nm fluorescence, higher = more signal;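 note: fluorescence read at 667 nm with signal to noise per printed feature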
[2] = ATP-based viability of Huh7 replicon cells – cell-based, CellTiter-Glo luminescence, basal, 48 h, cytotoxicity control for HCV replication inhibitor project, primary screen (AID 1143); conditions: higher = more signal, called active from +8 up or from −8 down;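 note: Huh7 hepatoma cells carrying a hepatitis C replication reporter with no stimulus; test concentration not given here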
[3] = Pseudomonas biofilm growth suppression – PAO1 strain, BacTiter-Glo luminescence, LB-PBS, primary screen (AID 1144); conditions: P. aeruginosa PAO1 biofilm, 12 h, higher = more signal
[4] = basal CRE-LacZ reporter activity in PC12 – cell-based, unstimulated, primary screen (AID 1145); conditions: no forskolin, luminescence, 4.5 h, higher = more signal, called active from +8 up or from −8 down
[5] = forskolin-driven CRE-LacZ activity in PC12 – cell-based, CRE-LacZ reporter, forskolin-stimulated, primary screen (AID 1146); conditions: luminescence, 4.5 h, higher = more signal, called active from +8 up or from −8 down;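 note: PC12 cells with 6xCRE LacZ reporter stimulated by forskolin 10 µM; beta-galactosidase reporter signal reflecting CREB driven transcription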
[6] = biological target: Streptavidin (Streptomyces avidinii) (UniProt P22629); assay: compounds binding control protein streptavidin – biophysical, small-molecule microarray, 635/667 nm fluorescence, artefact control for SMM compound annotation, primary screen (AID 1147); conditions: higher = more signal;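 note: signal reflects streptavidin binding to arrayed compounds as a control protein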
Streptavidin (Streptomyces avidinii), sequence (P22629 whole entry, looked up): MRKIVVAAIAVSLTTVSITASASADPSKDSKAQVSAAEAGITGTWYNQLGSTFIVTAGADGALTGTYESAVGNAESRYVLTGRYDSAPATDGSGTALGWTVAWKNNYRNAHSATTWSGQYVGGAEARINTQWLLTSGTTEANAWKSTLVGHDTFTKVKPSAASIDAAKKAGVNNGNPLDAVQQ

[7] = probe aInhba binding on compound microarray – biochemical, small-molecule microarray, 635/667 nm fluorescence, primary screen (AID 1148); conditions: higher = more signal;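 note: score merges 667nm spot fluorescence with signal-to-noise for antibody binding to printed compounds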
Torsin-1A (Homo sapiens) [8] = biological target: Torsin-1A (Homo sapiens) (UniProt O14656); assay: TOR1A wild-type binding on microarray – cell lysate, small-molecule microarray, lysate, 635/667 nm, primary screen (AID 1149); conditions: COS7 hTOR1A-WT lysate, 635 nm fluorescence, higher = more signal
Torsin-1A (Homo sapiens), sequence (O14656 whole entry, looked up): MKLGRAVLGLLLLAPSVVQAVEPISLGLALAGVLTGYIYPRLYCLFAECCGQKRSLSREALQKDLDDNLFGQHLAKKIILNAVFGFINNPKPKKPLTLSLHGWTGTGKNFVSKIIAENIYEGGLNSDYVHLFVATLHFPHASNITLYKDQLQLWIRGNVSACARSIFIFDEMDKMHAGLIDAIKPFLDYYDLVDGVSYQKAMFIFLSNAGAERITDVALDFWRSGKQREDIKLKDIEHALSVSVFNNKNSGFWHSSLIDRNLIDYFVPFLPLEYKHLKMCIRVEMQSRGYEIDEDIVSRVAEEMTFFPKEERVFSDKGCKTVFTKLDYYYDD

Torsin-1A (Homo sapiens) [9] = biological target: Torsin-1A (Homo sapiens) (UniProt O14656); assay: torsin A mutant lysate binding on microarrays – cell lysate, small-molecule microarray, COS7 lysate, 635/667 nm fluorescence, primary screen (AID 1150); conditions: COS7 hTOR1A mutant lysate, 635 nm fluorescence, higher = more signal;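 note: score pools 667 nm emission and signal to noise measuring lysate protein binding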
[10] = system: Sonic hedgehog protein (Shh); assay: Sonic hedgehog microarray binding compounds – biochemical, small-molecule microarray, 635/667 nm fluorescence, primary screen (AID 1151); conditions: 635 nm fluorescence, higher = more signal;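 note: Shh protein binding to compounds spotted on small-molecule microarray slides; score combines spot fluorescence intensity with signal-to-noise across triplicate slides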
[11] = optical density shifts of acrAB sulA E. coli – strain DRC41, OD650, 48 h, E. coli filamentation inducer project, primary screen (AID 1152); conditions: higher = more signal, called active from +8 up or from −8 down;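 note: E. coli MC1000 strain DRC41 lacking acrAB efflux pump and sulA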
[12] = probe aLefty1 binding on compound microarray – biochemical, small-molecule microarray, 635/667 nm fluorescence, primary screen (AID 1153); conditions: higher = more signal;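 note: score merges spot fluorescence with signal-to-noise ratio from the scanned slide images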
[13] = plasmodial surface anion channel blockers, osmotic lysis – cell-based, P. falciparum Indochina, OD700, 1 h, primary screen (AID 1154); conditions: P. falciparum Indochina infected RBC osmotic lysis, higher = more signal, called active from +8 up or from −8 down
[14] = plasmodial surface anion channel blockers, osmotic lysis – cell-based, P. falciparum Indochina, OD700, 2 h, primary screen (AID 1155);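 note: lysis reports solute entry through the parasite surface anion channel PSAC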; conditions: P. falciparum Indochina infected erythrocytes, higher = more signal, called active from +8 up or from −8 down
[15] = changes in parasitized red cell lysis, either direction – P. falciparum Indochina, OD700, 3 h, PSAC antagonist project, primary screen (AID 1156); conditions: P. falciparum-infected erythrocytes, osmotic lysis, higher = more signal, called active from +8 up or from −8 down
[16] = plasmodial surface anion channel blockers, osmotic lysis – cell-based, P. falciparum Indochina, OD700, 18 h, primary screen (AID 1157); conditions: P. falciparum Indochina infected erythrocytes, osmotic lysis OD700, 18 h; higher = more signal, called active from +8 up or from −8 down
[17] = S6 kinase pathway phospho-S6 level changes – cell-based, A549, cytoblot, luminescence, serum-stimulated, primary screen (AID 1158); conditions: 5 h, higher = more signal;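 note: serum-stimulated A549 lung adenocarcinoma cells; signal is phosphorylated S6 detected by cytoblot immunostaining with HRP secondary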
[18] = biological target: NADPH oxidase 2 (Homo sapiens) (UniProt P04839); assay: compounds shifting NOX2 Amplex Red fluorescence – cell-based, HEK293-NOX2, PMA-stimulated, NOX inhibitor project, primary screen (AID 1159); conditions: 45 min, higher = more signal, called active from +8 up or from −8 down; note: test concentration not given here
NADPH oxidase 2 (Homo sapiens), sequence (P04839 whole entry, looked up): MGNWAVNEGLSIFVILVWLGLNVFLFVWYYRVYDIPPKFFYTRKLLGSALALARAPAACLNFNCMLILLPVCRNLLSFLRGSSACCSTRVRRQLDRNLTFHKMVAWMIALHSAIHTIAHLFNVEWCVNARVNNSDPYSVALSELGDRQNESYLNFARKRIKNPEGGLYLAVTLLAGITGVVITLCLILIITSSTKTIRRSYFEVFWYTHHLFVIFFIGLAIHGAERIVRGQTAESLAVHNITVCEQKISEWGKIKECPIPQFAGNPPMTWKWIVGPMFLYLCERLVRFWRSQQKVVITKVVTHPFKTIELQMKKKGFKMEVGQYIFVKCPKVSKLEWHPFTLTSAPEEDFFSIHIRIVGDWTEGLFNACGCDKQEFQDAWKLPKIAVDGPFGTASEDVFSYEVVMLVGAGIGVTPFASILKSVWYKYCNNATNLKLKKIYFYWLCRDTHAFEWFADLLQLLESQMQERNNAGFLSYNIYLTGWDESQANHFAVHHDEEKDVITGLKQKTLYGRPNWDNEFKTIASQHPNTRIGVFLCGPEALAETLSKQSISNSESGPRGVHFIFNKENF

[19] = biological target: NADPH oxidase 4 (Homo sapiens) (UniProt Q9NPH5); assay: compounds shifting NOX4 Amplex Red fluorescence – cell-based, HEK293-NOX4, tetracycline-induced, NOX inhibitor project, primary screen (AID 1160); conditions: HEK293-NOX4, Amplex Red H2O2 fluorescence, 45 min; higher = more signal, called active from +8 up or from −8 down
NADPH oxidase 4 (Homo sapiens), sequence (Q9NPH5 whole entry, looked up): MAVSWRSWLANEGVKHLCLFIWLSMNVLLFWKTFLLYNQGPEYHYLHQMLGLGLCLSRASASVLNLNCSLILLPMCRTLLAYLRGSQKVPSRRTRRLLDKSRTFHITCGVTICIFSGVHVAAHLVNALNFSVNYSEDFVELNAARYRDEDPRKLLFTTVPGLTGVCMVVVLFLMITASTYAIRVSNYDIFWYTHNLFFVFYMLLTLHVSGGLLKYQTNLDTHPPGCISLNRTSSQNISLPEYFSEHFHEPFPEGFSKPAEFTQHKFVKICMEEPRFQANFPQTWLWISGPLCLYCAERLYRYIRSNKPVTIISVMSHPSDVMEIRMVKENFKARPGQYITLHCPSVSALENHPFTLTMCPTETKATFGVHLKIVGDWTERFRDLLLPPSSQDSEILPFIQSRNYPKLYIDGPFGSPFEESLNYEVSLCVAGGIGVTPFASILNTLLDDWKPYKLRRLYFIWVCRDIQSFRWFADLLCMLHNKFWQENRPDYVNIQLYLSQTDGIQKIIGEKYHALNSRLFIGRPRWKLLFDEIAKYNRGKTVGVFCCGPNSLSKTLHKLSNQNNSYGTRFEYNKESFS

[20] = biological target: NADPH oxidase 5 (Homo sapiens) (UniProt Q96PH1); assay: compounds shifting NOX5 Amplex Red fluorescence – cell-based, HEK293-NOX5, NOX inhibitor project, primary screen (AID 1161); conditions: HEK293-NOX5, ionomycin, 45 min, higher = more signal
NADPH oxidase 5 (Homo sapiens), sequence (Q96PH1 whole entry, looked up): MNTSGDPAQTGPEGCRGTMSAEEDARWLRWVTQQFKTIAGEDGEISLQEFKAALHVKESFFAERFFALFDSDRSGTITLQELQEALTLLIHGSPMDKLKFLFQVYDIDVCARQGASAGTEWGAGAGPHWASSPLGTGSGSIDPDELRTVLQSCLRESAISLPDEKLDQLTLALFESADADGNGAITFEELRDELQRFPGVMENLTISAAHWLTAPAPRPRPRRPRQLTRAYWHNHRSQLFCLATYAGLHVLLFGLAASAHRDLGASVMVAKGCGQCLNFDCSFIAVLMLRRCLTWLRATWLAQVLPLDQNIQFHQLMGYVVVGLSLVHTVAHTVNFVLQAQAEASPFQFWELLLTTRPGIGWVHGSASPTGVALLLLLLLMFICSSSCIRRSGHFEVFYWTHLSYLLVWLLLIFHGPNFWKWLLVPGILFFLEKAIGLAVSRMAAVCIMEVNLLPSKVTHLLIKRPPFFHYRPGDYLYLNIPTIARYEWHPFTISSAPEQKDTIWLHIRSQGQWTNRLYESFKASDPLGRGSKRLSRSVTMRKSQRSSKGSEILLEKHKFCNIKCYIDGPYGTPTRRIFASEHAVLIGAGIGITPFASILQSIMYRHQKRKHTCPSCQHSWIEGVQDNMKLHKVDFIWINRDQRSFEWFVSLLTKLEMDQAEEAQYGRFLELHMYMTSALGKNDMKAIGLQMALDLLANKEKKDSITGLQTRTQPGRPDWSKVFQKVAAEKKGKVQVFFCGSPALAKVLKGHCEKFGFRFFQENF

Row | SMILES | composite z-score [1] | z-score [2] | z-score [3] | z-score [4] | z-score [5] | composite z-score [6] | composite z-score [7] | composite z-score (Torsin-1A (Homo sapiens) [8]) | composite z-score (Torsin-1A (Homo sapiens) [9]) | composite z-score [10] | z-score [11] | composite z-score [12] | z-score [13] | z-score [14] | z-score [15] | z-score [16] | z-score [17] | z-score [18] | z-score [19] | z-score [20]
1 | CO[C@H]1O[C@H](CO)[C@@H](OC(=O)Nc2ccc3c(c2)OCO3)[C@H](OC(=O)Nc2ccccc2-c2ccccc2)[C@H]1OC(=O)Nc1ccccc1-c1ccccc1 | 1.07 | -5.61 (inactive) | -0.378 (inactive) | 1.5 (inactive) | -1.05 (inactive) | 0.2 | 0.196 | 0.384 | 1.55 | 0.333 | -0.133 (inactive) | -0.0536 | 2.14 (inactive) | 0.825 (inactive) | -0.124 (inactive) | 1.21 (inactive) | -0.311 | -4.55 (inactive) | -0.707 (inactive) | -0.848
2 | C=CC[C@@]1(C(=O)N(C)C)N=C(c2ccc(OCCCO)cc2)O[C@@H]1c1ccccc1CN=[N+]=[N-] | 0.615 | -2.89 (inactive) | 1.1 (inactive) | 0.754 (inactive) | -0.357 (inactive) | 1.35 | 0.143 | 0.886 | 1.17 | 0.38 | 1.34 (inactive) | 0.0513 | 23.1 (active) | 6.73 (inactive) | 1.93 (inactive) | 1.26 (inactive) | -0.354 | 1.85 (inactive) | 0.736 (inactive) | -1.42
3 | C=CCOC(=O)[C@@H]1[C@H]2C(=O)O[C@H](c3ccccc3)[C@H](c3ccccc3)N2[C@H](c2ccc(OCCOC(=O)[C@H]3C[C@H]4C(=O)N[C@@H](CCCCN(C)C)C(=O)N4[C@H]3c3ccc(O)cc3)cc2)[C@@]12C(=O)Nc1ccc(I)cc12 | 0.374 | -1.29 (inactive) | -0.852 (inactive) | -0.118 (inactive) | 2.13 (inactive) | 0.433 | 0.0895 | 1.18 | 0.9 | 1.98 | -1.09 (inactive) | 0.0313 | -0.202 (inactive) | 0.422 (inactive) | 3.69 (inactive) | -0.116 (inactive) | -1.34 | 1.6 (inactive) | 0.182 (inactive) | 0.946
4 | COc1ccc([Si](C)(C)[C@H]2[C@H](CCO)O[C@@]3(C(=O)N(Cc4ccc(NC(=O)[C@H](C)O)cc4)c4ccccc43)[C@@H]2C)cc1 | 0.185 | -8.05 (active) | -0.159 (inactive) | 5 (inactive) | -1.71 (inactive) | 0.674 | -0.0405 | 0.189 | 0.753 | 0.785 | 0.0546 (inactive) | -0.0984 | 29.9 (active) | 25.8 (active) | 2.52 (inactive) | 2.46 (inactive) | 1.27 | 0.25 (inactive) | 1.39 (inactive) | -0.66
5 | C=CC[C@@]1(C(=O)OC)N=C(c2ccc(OCCCO)cc2)O[C@@H]1c1ccccc1N=[N+]=[N-] | 0.938 | -3.5 (inactive) | -1.57 (inactive) | 1.79 (inactive) | -0.775 (inactive) | -0.195 | 0.286 | 0.288 | 0.672 | 2.02 | 0.0465 (inactive) | 0.398 | 30.6 (active) | 27.4 (active) | 4.11 (inactive) | 5.12 (inactive) | 0.581 | -0.471 (inactive) | 1.43 (inactive) | -0.0237
6 | COc1ccc([Si](C)(C)[C@H]2[C@H](CC(=O)N3CCC[C@H]3CO)O[C@@]3(C(=O)N(Cc4ccc(N5CCCCC5=O)cc4)c4ccccc43)[C@@H]2C)cc1 | 0.567 | -3.13 (inactive) | -0.53 (inactive) | -0.258 (inactive) | 0.44 (inactive) | -0.0147 | 0.426 | 0.13 | 0.608 | 2.17 | 1.5 (inactive) | 0.44 | 7.73 (inactive) | 1.66 (inactive) | 2.12 (inactive) | 1.02 (inactive) | 0.287 | 1.52 (inactive) | 1.03 (inactive) | 2.69
7 | CCOC(=O)C[C@H]1[C@H](OC(=O)Cc2ccc3c(c2)OCO3)[C@@H](NC(=O)Cc2ccc(OC)cc2)c2cc(OCCCO)ccc2N1C(=O)Cc1ccc(OC)cc1 | -0.31 | -0.972 (inactive) | -0.805 (inactive) | 1.52 (inactive) | -0.0811 (inactive) | 0.699 | -0.154 | 0.142 | 0.209 | 0.106 | 1.91 (inactive) | -0.15 | 10.7 (active) | 0.647 (inactive) | -1.02 (inactive) | -0.395 (inactive) | 1.68 | -0.988 (inactive) | 0.754 (inactive) | 0.404
8 | C=C(COC)C(=O)CC[C@H](OC(=O)c1cccnc1)c1ccc(OCCO)cc1 | 0.965 | -2.1 (inactive) | 0.385 (inactive) | 1.54 (inactive) | 0.755 (inactive) | 0.257 | 0.103 | 0.613 | 1.43 | 2.4 | -0.367 (inactive) | -0.285 | 9.54 (active) | 1.2 (inactive) | 0.247 (inactive) | 0.553 (inactive) | -0.271 | -0.253 (inactive) | 0.592 (inactive) | -1.26
